esBAF inh – blocks esBAF chromatin remodeling in mouse ES cells; Bmi1-luciferase knock-in reporter, 24 h; 100% = twice the neutral-well signal; reporter increase, % at 12.5 µM; hit rate 2% among 350,000; AID 602393; in the data active means activation above about 40%; inconclusive means no clear call, values can overlap the other calls;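 further: 0% = median of the plate's neutral control wells and 100% = double that signal; a rise in the Bmi1 reporter signal indicates esBAF inhibition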
MITF TRPM1 HTS – MITF TRPM1 promoter activation in melanoma cells | AID 588334 | SK-MEL-5 TRPM1-promoter luciferase, 24 h; % of positive control, neutral wells = 0 | hit rate 0.75% among 300,000 | activation, % at 12.5 µM;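 active means mean activation of at least 80% with every replicate also reaching 80%; inconclusive means mean reaches 80% but some replicate falls short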;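 further: 0% = neutral control wells and 100% = parthenolide positive control wells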
Wnt bcat act – activators of Wnt/beta-catenin signaling | activation, % at 9.35 µM | hit rate 1.2% among 300,000 | Wnt/beta-catenin reporter cell assay, activator, plate reader; in the data active means activation above about 30%, passing the limit was not always enough; inconclusive means no clear call, values can overlap the other calls;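 further: 0% = neutral control wells and 100% = positive control wells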
EWS-Fli inh – inhibitors of EWS/Fli oncoprotein transcriptional activity; A673 NR0B1-luciferase reporter, viability-normalised; inhibition, % at 12.6 µM; hit rate 0.67% among 350,000;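 active means mean inhibition of at least 50% after viability correction, with every replicate also passing that limit; inconclusive means mean reaches 50% but only one of two replicates passes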;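 further: firefly luciferase signal divided by Alamar Blue viability fluorescence both relative to DMSO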
MITF TRPM1 inh – reduces MITF-dependent TRPM1 promoter luciferase signal; inhibition, % at 12.5 µM; hit rate 0.83% among 330,000; SK-MEL-5 TRPM1 promoter luciferase, 24 h;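 active means mean inhibition across replicates of 60% or more, whatever share of single replicates reaches that level; inconclusive means some that reach 60%, reason not given; inactive means mean inhibition across replicates below 60%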
PAX8 reporter – PAX8 transcriptional activity inhibition; RMG-I TPO-luciferase reporter, SteadyGlo, 24 h; inhibition, % at 12.6 µM; hit rate 1.2% among 360,000; AID 652154;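 active means mean replicate inhibition at least 60% with every replicate also reaching 60%; inconclusive means only one of the two criteria is met; inactive means mean below 60% and not all replicates reaching 60%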;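 further: luciferase light reporting Pax8 driven TPO promoter activity; plate controls were median of neutral control wells for no effect and mitoxantrone controls for full effect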
Ring1 derepress – esBAF inhibition confirmed by Ring1 de-repression; shares compounds with esBAF inh; mouse ESC E14, Ring1 mRNA RT-qPCR fold change; fold change at 33 µM; 550 tested, under 10 active; AID 743176;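 active means Ring1 gene expression raised more than 2-fold over untreated cells in both replicates at either tested dose; inconclusive means only one replicate above 2-fold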;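 further: Ring1 transcript normalised to actin housekeeping signal by TaqMan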
Fgf4 repress – esBAF inhibition confirmed by Fgf4 repression; shares compounds with esBAF inh; mouse ESC E14, Fgf4 mRNA qPCR fold change; active compounds read low; Fgf4 expression fold change at 33 µM; hit rate 4% among 550; AID 743177;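 active means Fgf4 expression under 0.8 fold of control in both repeat measurements at one or both tested doses; inconclusive means under 0.8 fold in just a single repeat measurement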;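 further: Fgf4 transcript normalised to actin in duplex TaqMan qPCR; cells exposed to compound for 24 h before lysis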
esBAF Bmi1 qPCR – de-represses Bmi1 in mouse ESCs, confirming esBAF inhibition | shares compounds with esBAF inh | mouse ESE14 ES cells, Bmi1 mRNA qPCR fold; active compounds read high | fold change at 33 µM | 550 tested, under 10 active;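 active means Bmi1 expression fold change above 6 at either tested concentration, seen in replicate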;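 further: higher fold means more Bmi1 de-repression and stronger esBAF inhibition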
A549 tox SP – kills or reduces viability of A549 cells; shares compounds with esBAF inh; A549 cytotoxicity, plate reader; cell viability change % (negative = cytotoxic), % at 25 µM, hits read low; 550 tested, under 10 active; AID 743188; call rule not given here
HepG2 tox SP – kills or reduces viability of HepG2 cells | shares compounds with esBAF inh | HepG2 cytotoxicity, plate reader; active compounds read low | hit rate 4% among 550 | activity change, negative = inhibition, % at 25 µM; in the data active means activity change below about -50%
HEK293 cytotox SP – HEK293 cell cytotoxicity at single point; activity change, negative = inhibition, % at 25 µM, hits read low; plate reader; hit rate 3% among 550; shares compounds with esBAF inh; AID 743190; in the data active means activity change below about -38%, passing the limit was not always enough
The depositor's hits bear a star; ? = inconclusive; . = not tested or not shown. Only some compounds are listed: those with a hit (about 4% of all), similar ones and a draw of the others.

SMILES | esBAF inh | MITF TRPM1 HTS | Wnt bcat act | EWS-Fli inh | MITF TRPM1 inh | PAX8 reporter | Ring1 derepress | Fgf4 repress | esBAF Bmi1 qPCR | A549 tox SP | HepG2 tox SP | HEK293 cytotox SP
C[C@@H]1CN([C@H](C)CO)C(=O)c2cc(-c3ccncc3)cnc2O[C@H]1CN(C)C(=O)C1CCC1 | . | . | . | 4 | . | . | . | . | . | . | . | .
Cc1cc(NC(=O)c2ccc(NC(=O)c3cccs3)cc2)no1 | 17 | 11 | -3 | . | -12 | . | . | . | . | . | . | .
CCn1c(COc2ccccc2C)nc2ccccc21 | 65* | ? | . | . | -84 | . | 1.1 | 0.94 | 1.8 | -7 | 1 | -14
Cc1ccc(NC(=O)C2CCCN(C(=O)c3ccc(Cl)cc3)C2)cc1C (stereo not drawn) | 69* | 64 | 8 | -137 | -63 | -104 | 0.98 | 1.1 | 1.5 | -7 | -29 | -32
C[C@H](CO)N1C[C@H](C)[C@@H](CN(C)C(=O)c2ccccc2)OCCCC[C@H](C)Oc2ccc(NS(=O)(=O)c3ccccc3)cc2C1=O | -4 | . | . | -15 | . | 13 | . | . | . | . | . | .
Cn1ccc2c(-c3ccc(C(=O)O)cc3)cc3c(c21)C1CCC3C1 (stereo not drawn) | 66* | . | -8 | -73 | . | -169 | 1.4 | 0.96 | 1.5 | -7 | -13 | 1
CNC(=O)C[C@@H]1CC[C@@H]2[C@@H](COc3ccc(NS(=O)(=O)c4cccc(F)c4)cc3C(=O)N2C)O1 | 2 | . | . | -5 | . | -21 | . | . | . | . | . | .
Cc1cccc(-c2noc(CCC(=O)N3CCN(c4cc(C)ccc4C)CC3)n2)c1 | 63* | 77 | 1 | -97 | -73 | -182 | 1 | 0.9 | 1.4 | 5 | 13 | -7
CC(C)c1ccc(NC(=O)c2cccnc2)cc1 | 85* | 91* | . | . | -93 | . | 1.1 | 0.81 | 1.6 | -1 | -27 | 5
O=C(Nc1ccc2c(c1)COC2=O)c1ccc(Cl)c(Cl)c1 | 75* | 52 | 16 | -62 | -57 | -65 | 1.3 | 1.1 | 1 | -14 | -32 | -12
Cc1cc(C(=O)CN2C(=O)NC(C)(c3ccccc3)C2=O)c(C)n1CC1CCCO1 (stereo not drawn) | . | 5 | . | . | -2 | . | . | . | . | . | . | .
O=C(NCCc1ccc(F)cc1)c1ccc2c(=O)n3c(nc2c1)CCC3 | 54* | 80 | 12 | -58 | -81 | . | 1.2 | 0.89 | 1.5 | 1 | -29 | -8
Cc1ccc(NC(=O)C2CCCN(c3ncccn3)C2)cc1F (stereo not drawn) | 73* | 134* | . | . | -132 | . | 1.3 | ? | 1.6 | 0 | -18 | -7
COc1ccc(S(=O)(=O)N[C@H]2CC[C@@H](CCn3cc(C(C)C)nn3)O[C@H]2CO)cc1 | 3 | . | . | -1 | . | -7 | . | . | . | . | . | .
Nc1cccc(N=[N+]([O-])c2cccc(N)c2)c1 | 77* | 39 | 2 | -73 | -41 | -153 | 1.4 | 1.2 | 1.5 | -3 | -18 | -7
C[C@@H]1CN([C@H](C)CO)C(=O)c2cccc(NC(=O)Nc3ccc(C(F)(F)F)cc3)c2O[C@@H]1CN(C)C(=O)Nc1ccccc1 | -3 | . | . | 8 | . | 11 | . | . | . | . | . | .
COc1ccc(NC(=O)c2ccc3ccccc3c2OC)cc1 | 75* | . | -1 | -111 | -65 | -121 | 1.1 | 0.93 | 2.3 | 0 | -33 | -6
Cc1ccnc(NC(=O)c2ccc(OCc3c(C)noc3C)cc2)c1 | 70* | 79 | ? | -107 | -78 | -175 | 0.99 | ? | 1.8 | 0 | -29 | -5
O=C(O)c1ccc2c(c1)C(=O)N(CCc1c[nH]c3ccccc13)C2=O | 47* | 63 | 16 | -58 | -56 | -22 | 1.2 | 0.98 | 1.5 | -2 | -3 | 3
CCc1nc(N2[C@H](C#N)[C@H](c3ccccc3-c3ccccc3F)[C@H]2CO)sc1C | . | . | . | 2 | . | 15 | . | . | . | . | . | .
O=C(Nc1cccc(F)c1)c1c(O)c2ccccc2[nH]c1=O | 80* | . | 9 | -48 | -47 | 10 | 0.99 | 0.95 | 1.3 | 6 | -17 | -9
COc1ccccc1NC(=O)N[C@@H]1CC[C@@H](CC(=O)N[C@@H](C)c2ccccc2)O[C@@H]1CO | 5 | . | . | 5 | . | -2 | . | . | . | . | . | .
C[C@@H]1CN([C@H](C)CO)C(=O)c2cccc(NS(=O)(=O)c3cccs3)c2O[C@@H]1CN(C)Cc1ccc(Oc2ccccc2)cc1 | -5 | . | . | 6 | . | . | . | . | . | . | . | .
Cc1csc(-c2ccc3cc(Cl)cc(Cl)c3n2)n1 | 71* | . | 4 | -66 | . | -55 | 1.1 | 0.97 | 1.6 | -10 | 28 | -11
Fc1ccc(CSc2ccc(-c3cccs3)nn2)cc1 | 69* | 32 | 16 | -78 | -34 | -182 | 1.2 | ? | 1.5 | -6 | -7 | -7
SMILES | esBAF inh | MITF TRPM1 HTS | Wnt bcat act | EWS-Fli inh | MITF TRPM1 inh | PAX8 reporter | Ring1 derepress | Fgf4 repress | esBAF Bmi1 qPCR | A549 tox SP | HepG2 tox SP | HEK293 cytotox SP
Cc1noc(C)c1NC(=O)N[C@H]1CC[C@@H](CC(=O)Nc2ccc(-c3ccccc3)cc2)O[C@@H]1CO | -16 | . | . | -10 | . | -4 | . | . | . | . | . | .
COc1ccc(NC(=O)Nc2cccc(C)n2)cc1 | 66* | 68 | 21 | -91 | -64 | -177 | 1.1 | 0.88 | 2 | -1 | -1 | -7
CCOc1cccc(/C=C(/C#N)c2nc3ccccc3[nH]2)c1OCC(=O)O | 9 | 9 | 0 | 0 | -4 | 17 | . | . | . | . | . | .
C[C@H]1CN([C@@H](C)CO)C(=O)c2cc(NC(=O)Nc3ccc(F)cc3)ccc2O[C@H]1CN(C)Cc1ccc(C(=O)O)cc1 | 0 | . | . | 0 | . | 2 | . | . | . | . | . | .
COc1ccccc1CNC(=O)C[C@H]1C=C[C@H](NC(C)=O)[C@H](CO)O1 | -5 | . | . | -7 | . | -6 | . | . | . | . | . | .
O=C1c2ccccc2C(=O)C1c1ccc(Br)cc1 | -1 | 48 | 5 | -1 | -44 | -7 | . | . | . | . | . | .
Fc1ccccc1/C=N/Nc1ncnc2ccccc12 | . | 16 | 20 | -64 | -16 | -148 | . | . | . | . | . | .
C[C@@H]1CN([C@@H](C)CO)S(=O)(=O)c2ccc(C#Cc3ccc(F)cc3)cc2O[C@@H]1CN(C)C(=O)c1ccccn1 | -5 | . | . | 5 | . | . | . | . | . | . | . | .
O=C(N/N=C/c1cccs1)c1cncc(Br)c1 | . | 3 | 4 | -5 | -1 | -7 | . | . | . | . | . | .
O=C(NC1CCCCC1)c1cc(-c2cccc(Cl)c2)on1 | 60* | 95* | 17 | -94 | -97 | -108 | 1.2 | ? | 1.8 | -10 | -8 | -4
COc1ccc(-n2nc(C(=O)NCC(=O)N3CCN(c4ccccc4)CC3)c3ccccc3c2=O)c(OC)c1 | 37 | 97* | 5 | -27 | -95 | -55 | 1 | 0.92 | 1 | -11 | -26 | -12

Screening data (PubChem BioAssay)
